A short description of assay [1]: ATG_XTT_Cytotoxicity: Cytotoxicity Assessment in the Attagene TRANS-FACTORIAL HepG2 Assay (AID 2283584). An outline of the steps:
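Transfect HepG2 with GAL4-UAS reporter units, dose compound, incubate 24 h, then measure viable cell number by XTT. Fit concentration response against DMSO baseline.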

The nature of assay [2]: TOX21_p53_BLA_p2_viability: Viability Assessment in the Tox21 HCT-116 p53 Agonism Beta-lactamase Assay, Phase 2 (AID 2283591).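 Further: compound exposure lasted 16 h at 37 °C; actives lower the ATP signal meaning cytotoxicity.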 An outline of the steps: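 HCT-116 p53-bla cells (4000/well) rested 5 h at 37C, then received compounds in DMSO (217-fold dilution) for 16 h at 37C, 5% CO2. After the CCF4 read, CellTiter-Glo was added; ATP luminescence was read after 30 min at room temperature.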

In assay [3] the target is Cellular tumor antigen p53 (Homo sapiens) (UniProt P04637). Briefly: TOX21_p53_BLA_p2_ratio: Tox21 HCT-116 p53 Agonism Beta-lactamase Assay, Ratio, Phase 2 (AID 2283592). The procedure, abridged: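 Cleaved-to-uncleaved substrate ratio (460 vs 530 nm) measured in HCT116 cells with an inducible beta-lactamase reporter linked to p53 activity. Compounds incubated 16 h at 37C before 2 h room-temperature CCF4-AM loading.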

The nature of assay [4]: TOX21_p53_BLA_p3_viability: Viability Assessment in the Tox21 HCT-116 p53 Agonism Beta-lactamase Assay, Phase 3 (AID 2283593).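 Further: cells exposed to compound for 16 h before reading.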 The procedure, abridged: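 HCT-116 cells (4000/well) rested 5 h at 37C, then got DMSO compounds by pin tool (217-fold dilution) for 16 h at 37C, 5% CO2. After the bla read, CellTiter-Glo was added and luminescence read at 30 min, room temperature.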

Assay [5] has as its target Cellular tumor antigen p53 (Homo sapiens) (UniProt P04637). Description: TOX21_p53_BLA_p3_ratio: Tox21 HCT-116 p53 Agonism Beta-lactamase Assay, Ratio, Phase 3 (AID 2283596). An outline of the steps:
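Cells were seeded at 4000/well, rested 5 h at 37C, then dosed with DMSO compound solutions (217-fold dilution) for 16 h. CCF4-AM substrate was loaded for 2 h at room temperature, and the 460/530 nm emission ratio was fitted for gain of signal versus DMSO.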

Assay [6] in a line: TOX21_p53_BLA_p4_viability: Viability Assessment in the Tox21 HCT-116 p53 Agonism Beta-lactamase Assay, Phase 4 (AID 2283597).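 Further: hits lower the luminescence signal meaning cytotoxicity.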 An outline of the steps: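 Viability is taken as cellular ATP: after 16 h compound exposure of HCT116 cells and a 2 h room-temperature CCF4-AM substrate step, CellTiter-Glo reagent is added and luminescence is measured 30 min later.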
Assay [7] deals with Cellular tumor antigen p53 (Homo sapiens) (UniProt P04637). Description: TOX21_p53_BLA_p5_ratio: Tox21 HCT-116 p53 Agonism Beta-lactamase Assay, Ratio, Phase 5 (AID 2283599). An outline of the steps:
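HCT-116 cells carrying a p53-inducible beta-lactamase reporter were seeded at 4000 cells/well and dosed after 5 h with compound in DMSO (217-fold dilution). After 16 h at 37C, CCF4-AM substrate was added for 2 h, and the 460/530 nm emission ratio was scored as gain-of-signal versus DMSO.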

The nature of assay [8]: TOX21_p53_BLA_p5_viability: Viability Assessment in the Tox21 HCT-116 p53 Agonism Beta-lactamase Assay, Phase 5 (AID 2283600). An outline of the steps: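 Viability is taken from cellular ATP content, measured by luciferase luminescence in the same wells after the beta-lactamase ratio read. Cells are seeded at 4000 per well and exposed to DMSO-dissolved compounds, diluted 217-fold, for 16 h.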

Assay [9] deals with Cellular tumor antigen p53 (Homo sapiens) (UniProt P04637). Description: TOX21_p53_BLA_p4_ratio: Tox21 HCT-116 p53 Agonism Beta-lactamase Assay, Ratio, Phase 4 (AID 2283601). The procedure, abridged: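 HCT116 cells carrying an inducible beta-lactamase reporter were plated at 4000 cells/well, rested 5 h, then exposed to compounds in DMSO (217-fold dilution) for 16 h at 37C. CCF4-AM substrate was loaded 2 h at room temperature; 460/530 nm emission ratio scored gain-of-signal versus DMSO.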

“And” between values parts separate entries of the source, which are not always exact repeats. Equal entries are not always repeated. Results filed as inconclusive are left out. Some structures have more than one record in an assay (separate samples or runs), and their calls can disagree. The source made the active and inactive calls. How the source made its calls: active means hit-call score of the fitted dose curve at least 0.9, where 1 is the maximum; inconclusive means response in the unintended direction; inactive means score below 0.9.

By AC50 is commonly meant the midpoint of the concentration-response curve, whichever way the signal moves.

Chain of Cellular tumor antigen p53 (Homo sapiens) (P04637 whole entry, looked up): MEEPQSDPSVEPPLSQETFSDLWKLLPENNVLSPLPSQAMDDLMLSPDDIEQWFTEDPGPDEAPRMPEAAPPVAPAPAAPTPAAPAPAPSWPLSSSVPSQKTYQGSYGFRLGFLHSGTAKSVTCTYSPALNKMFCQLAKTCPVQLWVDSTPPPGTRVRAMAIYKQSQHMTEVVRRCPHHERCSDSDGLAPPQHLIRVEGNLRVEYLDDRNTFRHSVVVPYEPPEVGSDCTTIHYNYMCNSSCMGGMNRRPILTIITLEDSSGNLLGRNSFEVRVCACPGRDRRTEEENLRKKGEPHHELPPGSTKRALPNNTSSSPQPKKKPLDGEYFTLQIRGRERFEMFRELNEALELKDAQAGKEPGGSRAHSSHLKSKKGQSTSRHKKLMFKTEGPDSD

Turning to `c1ccc2sc(SN(C3CCCCC3)C3CCCCC3)nc2c1`, the molecule was classed as inactive in [1].
The same measure, in the same setting: the entry for `N#Cc1ccc(CC(=NNC(=O)Nc2ccc(OC(F)(F)F)cc2)c2cccc(C(F)(F)F)c2)cc1` is “inactive”.
For the molecule `C=C(C)C(=O)Nc1ccc(Cl)c(Cl)c1`, the result in assay [1], in assay [2], in assay [3], in assay [4], in assay [5] and in [6] was inactive. Further, the outcome in assay [7], in [8] and in assay [9] was inactive. Besides, the AC50 was 60.6 µM (active) in [3], 56.1 µM (active) in [5], 74.7 µM (active) in assay [7] and 68 µM (active) in [9].
Regarding `CO[Si](C)(OC)c1ccccc1`, the outcome in [1], in [2], in assay [3], in assay [4], in [5] and in assay [6] was inactive.
Consider `CC(C)(C)c1cc(CCC(=O)NN)cc(C(C)(C)C)c1O`, for which the molecule was classed as inactive in assay [1], in [2], in assay [3], in [4], in assay [5] and in assay [6]. Also, the outcome in assay [7] and in assay [8] was inactive.
In the case of `CC1(C)[C@@H]2CC[C@@]1(C)[C@H](O)C2`, the molecule was classed as inactive in assay [1], in assay [2], in [3], in [4] and in assay [5].
Take `O=C1OC2(c3cc(Br)c(O)c(Br)c3Oc3c2cc(Br)c(O)c3Br)c2c(Cl)c(Cl)c(Cl)c(Cl)c21`: the call in assay [1], in assay [3], in assay [5], in [7] and in [8] was inactive. The AC50 in assay [2] is 46.2 µM (active) and 19.8 µM (active); in assay [3], 16.8 µM (active); in assay [4], 48.3 µM (active) and 20.9 µM (active); in assay [5], 50.7 µM (active); in [6], 50.2 µM (active) and 23.6 µM (active); in assay [7], 50.2 µM (active).
As for `CN(C)CCOCCN(C)C`, the outcome in assay [1], in assay [2], in [3], in assay [4], in assay [5] and in assay [6] was inactive. For the same molecule, the result in [7] and in assay [8] was inactive.
Take `OCCOCCOCCOCCO`: the outcome in [1], in [2], in assay [3], in [4], in assay [5] and in assay [6] was inactive. For the same molecule, the result in assay [7] and in [8] was inactive.
`Cc1ccc(C(=O)c2cc(O)c(O)c([N+](=O)[O-])c2)cc1`: the call in assay [1], in assay [2], in [3], in assay [4], in assay [5] and in [6] was inactive. Moreover, the result in [7] and in assay [8] was inactive. For the same molecule, the AC50 in assay [2] is 53.8 µM (active); in [3] it was 14.6 µM (active); in [4] it was 46.1 µM (active); in assay [6] it was 46.1 µM (active); in [7] it was 71.3 µM (active).
Take `O=C(O)c1cccc([N+](=O)[O-])c1`: the outcome in assay [1], in [2], in assay [3], in assay [4], in assay [5] and in assay [6] was inactive. Moreover, the outcome in assay [7] and in assay [8] was inactive.
Take `OC1C(O)C(O)C(O)C(O)C1O` (configuration not stated): the molecule was classed as inactive in assay [1].
Take `CC1(C)[C@H](C(=O)OCc2cccc(Oc3ccccc3)c2)[C@@H]1C=C(Cl)Cl`: the call in [1] was inactive.
`CN(C)C(=N)N=C(N)N`: the molecule was called inactive in [1], in [2], in assay [3], in assay [4], in [5] and in assay [6]. For the same molecule, the outcome in [7], in [8] and in assay [9] was inactive.
Take `CC(C)(C#N)c1cc(Cn2cncn2)cc(C(C)(C)C#N)c1`: the call in [1], in assay [2], in assay [3], in [4], in [5] and in assay [6] was inactive. Besides, the result in assay [7], in assay [8] and in [9] was inactive.

For the origin of these results see PubChem BioAssay (EPA / NIEHS).
